Screening data from PubChem BioAssay.
Cycloheximide cs: Cycloheximide Counterscreen for Small Molecule Inhibitors of Shiga Toxin | cell reporter, cycloheximide protein synthesis inhibition counterscreen | max response, % | actives 12% (n = 300,000); in the data active means max response mostly above about 13%, no sharp cut-off; inactive means mostly below about 14%; further: read at 38.3 µM for the half of the compounds with a filed dose; 0% is about no effect
Shiga inhibitor: A qHTS for Small Molecule Inhibitors of Shiga Toxin | Vero cells, Shiga toxin protein synthesis inhibition reporter | inhibition, % at 38.7 µM | actives 9.2% (n = 290,000) | AID 2315, 2010; in the data active means inhibition mostly above about 28%, no sharp cut-off; inactive means mostly below about 43%; further: 0% is about no effect
Pf growth 48h: Primary qHTS for delayed death inhibitors of the malarial parasite plastid, 48 hour incubation; P. falciparum luciferase growth in erythrocytes, 48 h; actives 5.9% (n = 310,000); Potency, µM (titrated, usually from 28.7 µM), for inactives: at the highest dose activity change, negative = inhibition, actives largely listed as inhibitors; AID 504832, 2011; further: potency means the concentration at half of the fitted maximal effect; on the % scale 0 is the no-effect control and ±100 the full control effect
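In quantitative HTS format, infected erythrocytes bearing luciferase-reporter parasites were treated for a single generation at 37 C. Luminescence after adding detection reagent served as the growth measure.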
Pf growth 96h: Primary qHTS for delayed death inhibitors of the malarial parasite plastid, 96 hour incubation; P. falciparum luciferase reporter growth, 96 h; Potency, µM (top dose mostly 28.7 µM), for the others: at the highest dose activity change, negative = inhibition, usual class: inhibitors; AID 504834, 2011; actives 6.9% (n = 320,000); further: potency means the concentration at half of the fitted maximal effect; on the % scale 0 is the no-effect control and ±100 the full control effect
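Parasite growth measured via integrated firefly luciferase reporter in P. falciparum. Infected erythrocytes at 2% hematocrit, 0.05% parasitemia final were treated 96 hours at 37 C under 5% CO2, and luminescence was read.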
HCMV antiviral: qHTS Assay for inhibitors of the human cytomegalovirus (HCMV) | HFF cells, HCMV-luciferase reporter, 72 h; hits give low values | activity change, negative = inhibition, % at 57.5 µM | actives 4.5% (n = 410,000); in the data active means activity change below about -60%; inconclusive means no clear call, values can overlap the other calls; inactive means above about -39%; further: on the % scale 0 is the no-effect control and ±100 the full control effect
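Screen run at 2 compound doses on HFFs infected with reporter HCMV, MOI 1 PFU/cell. Luciferase activity from cell lysates at 72 h post infection gave inhibition relative to buffer-only and Salinomycin wells.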
Starred values were filed as active, the others as inactive; ? = inconclusive; . = no result shown. Hits are enriched below; roughly 20% of the tested compounds scored in any of these assays. Unless noted, the call rests on the fitted dose curve; in most records, active means well fitted inhibition curve with a large enough effect; inconclusive means small, poorly fitted or top-dose-only effect, or another doubt; inactive means no such curve, though single readings can be large or run the other way.

SMILES | Cycloheximide cs | Shiga inhibitor | Pf growth 48h | Pf growth 96h | HCMV antiviral
CSc1nccc(N/N=C/c2ccccc2)n1 | 59.4* | 89.6* | 200.9% | 341.0% | ?
Cc1cccc(C(=O)NCC(=O)N2CCN(S(=O)(=O)/C=C/c3ccccc3)CC2)c1 | . | . | ? | -22.6% | -7.2
O=C(CSc1nccn1C1CCCC1)Nc1cccc(F)c1 | . | . | . | . | -15.2
CC(C)C(=O)N1CCN(c2ccc(NC(=O)c3ccco3)cc2Cl)CC1 | 18.3 | 21.4 | 9.28µM* | ? | 15.3
O=C(Nc1ncc(Cc2ccccc2)s1)c1cccs1 | 58.8* | 131.0* | 36.7% | ? | 69.0
N=c1n(CC(=O)c2cccc([N+](=O)[O-])c2)c2ccccc2n1Cc1ccccc1 | 5.7 | 14.6 | ? | 14.7% | -39.4
CC(NC(=O)c1ccccc1)C(=O)N/N=C/c1cccc([N+](=O)[O-])c1 (centres undefined) | 17.4* | 92.8 | 40.8% | 29.4% | -35.1
CCCCc1ccc(S(=O)(=O)N2CCC3(CC2)OCCO3)cc1 | -2.8 | -3.4 | 9.3% | -16.5% | 41.7
COc1cc(C=C2C(=O)OC(C)(C)OC2=O)cc(Cl)c1OCC(=O)Nc1ccccc1 | -2.1 | -5.6 | 37.0% | -2.2% | -18.3
Cc1ccc2c(C)c(C(=O)N3CCC(c4nc5ccccc5s4)CC3)oc2c1C | . | . | . | . | 20.5
Cc1ccc(CNC(=O)C(CC(C)C)OC(=O)c2ccco2)cc1 (centres undefined) | -2.0 | -10.0 | 21.6% | -6.2% | 17.8
O=C(c1cccc(C(F)(F)F)c1)c1c[nH]c(C(=O)NCC2CCCO2)c1 (centres undefined) | -6.1 | 33.7 | ? | 30.2% | 16.9
O=C(N/N=C\c1ccccn1)c1ccccc1O | 32.7* | 120.2* | ? | 52.4% | -10.1
O=C(CSc1nnc2ccccn12)Nc1ccc2c(c1)OCO2 | 17.9* | 31.0 | 31.1% | 38.0% | -15.6
CCN1C(=O)c2ccccc2Sc2ccc(NC(=O)Nc3cc(C)cc(C)c3)cc21 | . | . | . | . | -99.5*
Cc1ccc2oc(-c3ccc(NC(=O)c4cccnc4)cc3)nc2c1 | 70.0* | 62.0* | -85.3% | 55.6% | 101.6
O=C(N1CCCCC1)C1(S(=O)(=O)c2ccccc2)CC=CC1 | 16.7* | 9.8 | -1.6% | 17.1% | -24.5
CCC(O)c1ccccc1 (centres undefined) | -7.3 | 17.6 | 0.4% | -9.6% | .
O=C(Nc1ccc2c(c1)OCCO2)c1ccco1 | 40.4* | 112.4* | 208.8% | ? | 114.2
COc1ccc([N+](=O)[O-])cc1NC(=O)C1CCCN1S(=O)(=O)c1cccs1 (centres undefined) | . | . | ? | -14.9% | -20.8
COc1cc(/C=N/NC(=O)/C(=C/c2ccccc2)CCO)ccc1O | -3.1 | -3.6 | ? | -20.6% | 7.0
CCCCCCCCOC(=O)C[N+](C)(C)C/C=C(/C)Cl | -1.3 | 6.2 | 2.62µM* | 4.15µM* | -39.5
O=C(CSc1nnc2ccccn12)Nc1cccc(-c2nc3ccccc3s2)c1 | 15.5 | 39.4* | 47.8% | ? | 37.9
COc1cc(NC(=O)/C=C/c2ccccc2[N+](=O)[O-])cc(OC)c1 | 15.1* | 18.6 | 47.7% | -7.0% | 16.1
CC(C)=NNc1nc(-c2ccc(N3C(=O)CCC3=O)cc2)cs1 | 20.0* | 14.1 | 0.0% | -1.1% | -9.7
SMILES | Cycloheximide cs | Shiga inhibitor | Pf growth 48h | Pf growth 96h | HCMV antiviral
CC(=O)Nc1cccc(C(=O)Nc2ccccc2C(=O)O)c1 | -2.1 | -17.2 | -12.3% | . | 25.7
COc1ccc(Cn2c(SCc3ccc(C(=O)NC4CCCC4)cc3)nc3cccnc32)cc1 | . | . | . | . | -7.8
N#CC(C(=O)NCCc1ccccc1)c1nc2ccccc2nc1N1CCCCC1 (centres undefined) | -3.1 | -8.7 | ? | 53.8% | -37.9
CC1(C)CC(C(CCN(Cc2ccccc2)C(=O)c2ccco2)c2ccc(F)cc2)CCO1 (centres undefined) | 14.8 | -7.9 | 11.7µM* | 1.47µM* | -8.2
COc1cc(N=Nc2ccc3ccccc3c2)ccc1O | 46.8* | . | 164.5% | 122.2% | 102.3
O=C(NCC1CCCO1)C(=Cc1cccc([N+](=O)[O-])c1)C(=O)NCC1CCCO1 (centres undefined) | 8.9 | 37.3 | ? | 13.1µM* | -98.5*
O=C(COC(=O)/C=C/c1ccccc1[N+](=O)[O-])NC(=O)NC1CCCC1 | . | . | -0.8% | -3.8% | -13.2
O=C(O)CC/C(=C\c1ccc(Cl)c([N+](=O)[O-])c1)c1nc2ccccc2s1 | 5.0 | 6.9 | 21.2% | 1.1% | 23.9
CSc1ccc(CCNC(=O)c2csc3c2CCCCC3)cc1 | . | . | . | . | -1.8
CCC(CO)NC1=C([N+](=O)[O-])C(=O)CC(C)(C)C1 (centres undefined) | -5.5 | -11.5 | 3.1% | -13.7% | -33.1
O=C(CNC(=O)C12CC3CC(CC(C3)C1)C2)N1CCN(S(=O)(=O)/C=C/c2ccccc2)CC1 | -3.9 | -26.0 | ? | 9.28µM* | -71.9*
CCN(C(=O)c1cc2c(=O)n3cccc(C)c3nc2s1)c1ccc(C)c(C)c1 | . | . | . | . | 22.4
Cc1nn(-c2ccccc2)c2c1C(O)n1c(nc3ccccc31)S2 (centres undefined) | 3.7 | 9.8 | 1.65µM* | -15.1% | 40.4
O=C(/C=C/c1ccccc1[N+](=O)[O-])NCc1ccccc1Cl | 50.2* | 59.6 | -10.2% | -21.9% | -20.5
COc1ccc(CNC(=O)CN(Cc2ccc(OC)cc2)C(=O)c2csnn2)cc1 | -0.5 | -6.7 | -3.0% | 29.3% | 10.6
COC(=O)c1ccc(NC(=O)CCCC(=O)OCC(=O)c2ccc(Cl)cc2)cc1 | . | . | . | . | -1.3
Cc1onc(-c2c(Cl)cccc2Cl)c1C(=O)N1CCN(Cc2ccccc2)CC1 | -6.2 | 7.6 | ? | ? | -25.8
O=C(CSc1ccsc1[N+](=O)[O-])NCc1ccco1 | 5.9 | 10.5 | 11.7µM* | ? | -20.8
COc1ccc(C(=O)c2coc3c2C(=O)C(=O)c2ccccc2-3)cc1 | 33.0* | 75.7* | -47.1% | ? | 68.2
O=S(=O)(Nc1nc2c(s1)CCCC2)c1ccc(Br)cc1 | 6.3 | -0.4 | 17.0% | 15.3% | -22.8
COc1ccc(S(=O)(=O)N2CCCCC2)cc1NC(=O)CCCNC(=O)c1ccc(Cl)cc1 | . | . | ? | ? | 31.8
Cc1nc(C)c(-c2ccc(SCc3ccccc3C)nn2)s1 | 44.7* | 33.7* | 25.7% | -6.5% | -15.1
C[N+]1(CC2COC3(CCCCC3)O2)CCCCC1 (centres undefined) | -2.7 | 10.5 | ? | -14.8% | -6.8
COc1ccccc1C(=O)NCCC(=O)N1CCCC(C)C1 (centres undefined) | -2.5 | -11.0 | 5.0% | 44.3% | -24.0
C=CC[C@H]1CC(C)=C[C@H](CC=C)N1 | 2.0 | 3.1 | 0.928µM* | ? | 10.5
O=C(COC(=O)c1ccc(Cl)nc1)Nc1ccc(Cl)cc1 | . | . | -5.0% | 18.7% | -14.2
Cc1ccsc1C(=O)N1CCCC1(C)C(=O)NCC(C)C (centres undefined) | . | . | . | . | 21.3
CCOC(=O)c1c(CSc2ccc(CC)cc2)oc2ccc(O)c(CN(C)C)c12 | -5.6 | -10.0 | 2.33µM* | 10.5% | -81.9*
COc1ccccc1CN(Cc1cc2cc(C)ccc2[nH]c1=O)Cc1nnnn1CC1CCCO1 (centres undefined) | 18.0 | 41.4 | 7.38µM* | 10.4µM* | -10.2
